{
  "source": "PubChem BioAssay (EPA / NIEHS)",
  "note": "Records with an inconclusive call do not appear. Activity calls are given as the source filed them. Rule for the calls: active = hit-call score of the fitted dose curve at least 0.9, where 1 is the maximum; inconclusive = response in the unintended direction; inactive = score below 0.9.",
  "data": [
    {"molecular_target": "human Serotonin, 5-Hydroxytryptamine Receptor 7 (5HT7), HTR7 (gene 3363) (UniProt P34969)", "sequence (P34969 whole entry, looked up)": "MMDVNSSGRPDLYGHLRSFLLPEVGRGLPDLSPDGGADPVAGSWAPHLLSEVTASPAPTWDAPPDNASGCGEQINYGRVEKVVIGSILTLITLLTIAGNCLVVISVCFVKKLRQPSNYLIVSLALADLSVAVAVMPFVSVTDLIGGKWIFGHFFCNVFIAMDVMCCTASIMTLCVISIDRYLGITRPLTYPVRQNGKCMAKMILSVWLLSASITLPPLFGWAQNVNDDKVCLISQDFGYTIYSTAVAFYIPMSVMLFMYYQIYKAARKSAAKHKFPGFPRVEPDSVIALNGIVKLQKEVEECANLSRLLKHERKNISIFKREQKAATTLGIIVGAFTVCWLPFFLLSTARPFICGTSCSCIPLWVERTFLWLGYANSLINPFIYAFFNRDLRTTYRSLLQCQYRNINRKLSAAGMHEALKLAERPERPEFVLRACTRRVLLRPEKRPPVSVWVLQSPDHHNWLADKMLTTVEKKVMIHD", "test": "NVS_GPCR_h5HT7: NovaScreen (NVS) G Protein-Coupled Receptor Assay for human Serotonin, 5-Hydroxytryptamine Receptor 7 (5HT7) (AID 2283255);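 note: hits reduce specific radioligand binding relative to DMSO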", "in_short": "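Filter-bound radioactivity counted after 1 h, with loss of specific radioligand binding fitted against DMSO. Membrane protein came from CHO cells expressing human 5HT7. Chemicals were tested first at 25 uM in duplicate, then in concentration series if active.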", "values": [
      {"compound": "CC(=O)NC1(c2cccc(F)c2)CCN(CC[C@@]2(c3ccc(Cl)c(Cl)c3)CN(c3ccccc3)C(=O)CO2)CC1", "AC50": "20.8 µM (active)"},
      {"compound": "O=[N+]([O-])c1ccc(O)cc1", "outcome": "inactive"},
      {"compound": "O=C(OCCOCCOC(=O)c1ccccc1)c1ccccc1", "AC50": "8.96 µM (active)"},
      {"compound": "CCCOc1sc(C(=O)N2CCC(c3cc(CN)ccc3F)CC2)c(C)c1Br", "AC50": "5.09 µM (active)"},
      {"compound": "Oc1cccc(O)c1", "outcome": "inactive"},
      {"compound": "NC(=O)N(O)[C@@H]1C=C[C@H](Oc2cccc(Oc3ccc(F)cc3)c2)C1", "AC50": "12.8 µM (active)"},
      {"compound": "O=C(O)Cc1cc(I)c(Oc2cc(I)c(O)c(I)c2)c(I)c1", "AC50": "5.26 µM (active)"},
      {"compound": "NC(=O)N1C(=O)C(C(=O)c2cc(Cl)cs2)c2cc(F)c(Cl)cc21", "note": "(stereo not drawn)", "outcome": "inactive"},
      {"compound": "CCCCCCCCCCCCc1ccccc1S(=O)(=O)O", "AC50": "7.69 µM (active)"},
      {"compound": "CC[C@H](c1ccc(O)cc1)[C@@H](CC)c1ccc(O)cc1", "outcome": "inactive"},
      {"compound": "CCN(CC)CCNc1ccc(CNC=O)c2sc3ccc(OC)cc3c(=O)c12", "outcome": "inactive"},
      {"compound": "CCC(=C(c1ccc(O)cc1)c1ccc(OCCN(C)C)cc1)c1ccccc1", "AC50": "5.49 µM (active)"},
      {"compound": "CN1CCN(c2ccccc2/C=C2\\SCCN(c3ccc(Cl)c(Cl)c3)C2=O)CC1", "AC50": "0.0142 µM (active)"},
      {"compound": "CC#C[C@]1(O)CC[C@H]2[C@@H]3CCC4=CC(=O)CCC4=C3[C@@H](c3ccc(N(C)C)cc3)C[C@@]21C", "AC50": "23.7 µM (active)"},
      {"compound": "Cc1oc(-c2ccccc2)nc1CCOc1ccc(C[C@H](Nc2ccccc2C(=O)c2ccccc2)C(=O)O)cc1", "outcome": "inactive"}
    ]},
    {"molecular_target": "human Adenosine A2a Receptor (AdoRA2a), ADORA2A (gene 135) (UniProt P29274)", "sequence (P29274 whole entry, looked up)": "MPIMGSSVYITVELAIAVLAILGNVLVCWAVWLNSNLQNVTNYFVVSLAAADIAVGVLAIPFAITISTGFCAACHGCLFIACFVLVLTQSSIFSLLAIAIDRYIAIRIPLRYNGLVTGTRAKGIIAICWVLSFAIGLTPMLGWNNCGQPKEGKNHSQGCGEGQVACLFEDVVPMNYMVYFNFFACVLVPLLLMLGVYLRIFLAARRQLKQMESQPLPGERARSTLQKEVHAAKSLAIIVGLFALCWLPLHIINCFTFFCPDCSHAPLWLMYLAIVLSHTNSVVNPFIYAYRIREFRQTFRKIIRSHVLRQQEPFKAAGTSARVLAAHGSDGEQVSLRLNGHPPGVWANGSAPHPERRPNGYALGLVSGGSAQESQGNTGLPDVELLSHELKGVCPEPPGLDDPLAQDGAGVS", "test": "NVS_GPCR_hAdoRA2a: NovaScreen (NVS) G Protein-Coupled Receptor Assay for human Adenosine A2a Receptor (AdoRA2a) (AID 2283256)", "in_short": "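HEK293-derived receptor preparation, radioligand displacement, 1.5 h, filtration + scintillation read. Loss of bound signal scored vs DMSO. Single-point 25 uM in duplicate first, then concentration-response for actives.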", "values": [
      {"compound": "Oc1cc2ccccc2c2ccccc12", "outcome": "inactive"},
      {"compound": "NC(=O)N1C(=O)C(C(=O)c2cc(Cl)cs2)c2cc(F)c(Cl)cc21", "note": "(stereo not drawn)", "AC50": "19.7 µM (active)"},
      {"compound": "CCCCCCCCCCCCc1ccccc1S(=O)(=O)O", "AC50": "22.6 µM (active)"},
      {"compound": "CC(C)(C)c1ccc(O)c(C(C)(C)C)c1", "outcome": "inactive"},
      {"compound": "CC[C@H](c1ccc(O)cc1)[C@@H](CC)c1ccc(O)cc1", "AC50": "12.4 µM (active)"},
      {"compound": "CCN(CC)CCNc1ccc(CNC=O)c2sc3ccc(OC)cc3c(=O)c12", "AC50": "5.28 µM (active)"},
      {"compound": "CCC(=C(c1ccc(O)cc1)c1ccc(OCCN(C)C)cc1)c1ccccc1", "AC50": "3.08 µM (active)"},
      {"compound": "CC#C[C@]1(O)CC[C@H]2[C@@H]3CCC4=CC(=O)CCC4=C3[C@@H](c3ccc(N(C)C)cc3)C[C@@]21C", "outcome": "inactive"}
    ]}
  ]
}
